# Test results: paper PMC7862700, “An all-to-all approach to the identification of sequence-specific readers for epigenetic DNA modifications on cytosine”
# Assays:
# Test in all cases: DAPPL (digital affinity profiling via proximity ligation, sequencing); 10 mM Tris-HCl pH 7.5, 50 mM NaCl, 1 mM DTT, 4% glycerol, room temperature, 30 min; GST-TFs on glutathione beads, 16-mer random dsDNA library, 0.1% formaldehyde crosslink after washing; high values mean tight binding
# [1] = target: T1, FEV (Homo sapiens, UniProt Q99581 1-238); conditions: protein: recombinant; tags: N-terminal GST; dsDNA, one strand shown
# T1 sequence: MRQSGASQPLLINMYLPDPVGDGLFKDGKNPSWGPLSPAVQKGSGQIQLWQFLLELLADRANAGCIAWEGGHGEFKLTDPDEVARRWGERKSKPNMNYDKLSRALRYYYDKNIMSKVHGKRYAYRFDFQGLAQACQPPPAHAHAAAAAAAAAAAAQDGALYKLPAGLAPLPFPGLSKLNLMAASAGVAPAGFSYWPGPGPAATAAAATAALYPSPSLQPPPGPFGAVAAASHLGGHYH
# Method in brief: (§1)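 Binding signal is each hexamer's read frequency for a factor divided by its frequency in the tag-only sample. The factors were GST-fused human transcription factors from yeast, captured on glutathione beads, DNA-barcoded and pooled with that sample. Pools were incubated with 200 nmole of a random double-stranded 16-mer DNA library in Tris/NaCl/DTT/glycerol buffer at room temperature for 30 min, then washed, crosslinked with 0.1% formaldehyde, proximity-ligated with BsaI/T4 ligase (1 h, 37 °C), PCR-amplified and sequenced on an Illumina NextSeq500.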
# [2] = target: ETV5 (Homo sapiens, UniProt P41161 1-510); conditions: protein: recombinant; tags: N-terminal GST; dsDNA, one strand shown
# Sequence of ETV5 (P41161 whole entry): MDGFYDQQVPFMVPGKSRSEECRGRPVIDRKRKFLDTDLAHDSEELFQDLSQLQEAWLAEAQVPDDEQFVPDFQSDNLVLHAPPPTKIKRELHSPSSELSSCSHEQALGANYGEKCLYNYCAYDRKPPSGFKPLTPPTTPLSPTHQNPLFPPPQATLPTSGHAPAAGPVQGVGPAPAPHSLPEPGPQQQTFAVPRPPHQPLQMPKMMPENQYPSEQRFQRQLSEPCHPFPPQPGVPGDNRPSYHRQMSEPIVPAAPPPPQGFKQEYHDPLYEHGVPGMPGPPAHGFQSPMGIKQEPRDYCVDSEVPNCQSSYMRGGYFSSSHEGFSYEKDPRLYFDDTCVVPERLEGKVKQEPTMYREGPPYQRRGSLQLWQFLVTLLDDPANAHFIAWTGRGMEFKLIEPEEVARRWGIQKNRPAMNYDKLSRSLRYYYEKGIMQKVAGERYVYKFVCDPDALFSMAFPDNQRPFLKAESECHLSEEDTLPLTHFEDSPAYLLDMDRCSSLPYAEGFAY
# Method in brief: as §1
# [3] = target: HSF1 (Homo sapiens, UniProt Q00613 1-529); conditions: protein: recombinant; tags: N-terminal GST; chain copies: 3; dsDNA, one strand shown
# Sequence of HSF1 (Q00613 whole entry): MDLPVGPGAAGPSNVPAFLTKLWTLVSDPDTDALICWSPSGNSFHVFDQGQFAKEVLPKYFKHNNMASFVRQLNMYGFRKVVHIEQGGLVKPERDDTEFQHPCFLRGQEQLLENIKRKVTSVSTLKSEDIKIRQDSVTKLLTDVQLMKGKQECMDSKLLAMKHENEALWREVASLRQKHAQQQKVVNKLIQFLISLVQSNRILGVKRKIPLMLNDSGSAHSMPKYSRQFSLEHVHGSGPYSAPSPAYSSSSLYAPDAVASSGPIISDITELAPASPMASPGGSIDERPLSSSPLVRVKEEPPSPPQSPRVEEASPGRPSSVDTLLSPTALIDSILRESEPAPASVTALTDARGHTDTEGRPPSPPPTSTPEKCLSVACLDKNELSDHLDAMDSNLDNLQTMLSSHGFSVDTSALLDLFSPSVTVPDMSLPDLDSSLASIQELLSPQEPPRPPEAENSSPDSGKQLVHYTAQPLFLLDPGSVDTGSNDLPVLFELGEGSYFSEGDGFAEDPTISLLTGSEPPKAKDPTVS
# Method in brief: as §1
# [4] = target: T2, SPIC (Homo sapiens, UniProt Q8N5J4 1-248); conditions: protein: recombinant; tags: N-terminal GST; dsDNA, one strand shown
# T2 sequence: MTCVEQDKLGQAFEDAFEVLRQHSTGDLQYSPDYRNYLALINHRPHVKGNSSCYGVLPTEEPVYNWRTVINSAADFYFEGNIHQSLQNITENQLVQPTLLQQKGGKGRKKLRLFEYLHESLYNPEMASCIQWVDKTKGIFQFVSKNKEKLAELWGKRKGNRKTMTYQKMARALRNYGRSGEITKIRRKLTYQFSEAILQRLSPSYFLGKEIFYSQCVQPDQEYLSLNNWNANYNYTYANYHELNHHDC
# Method in brief: as §1
# [5] = target: ELF4 (Homo sapiens, UniProt Q99607 1-663); conditions: protein: recombinant; tags: N-terminal GST; dsDNA, one strand shown
# Sequence of ELF4 (Q99607 whole entry): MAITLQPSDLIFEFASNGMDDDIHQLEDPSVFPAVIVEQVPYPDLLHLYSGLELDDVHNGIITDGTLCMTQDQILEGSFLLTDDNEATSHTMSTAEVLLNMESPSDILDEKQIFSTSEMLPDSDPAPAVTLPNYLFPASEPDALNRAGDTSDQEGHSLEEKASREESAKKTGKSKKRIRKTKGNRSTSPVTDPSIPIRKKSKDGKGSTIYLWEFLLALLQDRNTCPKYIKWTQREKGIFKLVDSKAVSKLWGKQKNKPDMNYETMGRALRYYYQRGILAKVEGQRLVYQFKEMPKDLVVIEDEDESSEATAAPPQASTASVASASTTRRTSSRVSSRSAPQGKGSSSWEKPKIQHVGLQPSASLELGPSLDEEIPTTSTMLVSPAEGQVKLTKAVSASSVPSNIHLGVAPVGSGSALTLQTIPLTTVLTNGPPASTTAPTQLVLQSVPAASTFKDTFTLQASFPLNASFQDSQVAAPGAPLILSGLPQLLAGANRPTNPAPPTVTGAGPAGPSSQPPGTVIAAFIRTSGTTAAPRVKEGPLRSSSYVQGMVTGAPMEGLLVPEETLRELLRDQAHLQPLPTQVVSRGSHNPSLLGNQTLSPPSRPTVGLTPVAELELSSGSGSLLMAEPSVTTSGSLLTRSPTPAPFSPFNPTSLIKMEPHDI
# Method in brief: as §1
# [6] = target: T3, ELK4 (Homo sapiens, UniProt P28324-2 1-405); conditions: protein: recombinant; tags: N-terminal GST; dsDNA, one strand shown
# T3 sequence: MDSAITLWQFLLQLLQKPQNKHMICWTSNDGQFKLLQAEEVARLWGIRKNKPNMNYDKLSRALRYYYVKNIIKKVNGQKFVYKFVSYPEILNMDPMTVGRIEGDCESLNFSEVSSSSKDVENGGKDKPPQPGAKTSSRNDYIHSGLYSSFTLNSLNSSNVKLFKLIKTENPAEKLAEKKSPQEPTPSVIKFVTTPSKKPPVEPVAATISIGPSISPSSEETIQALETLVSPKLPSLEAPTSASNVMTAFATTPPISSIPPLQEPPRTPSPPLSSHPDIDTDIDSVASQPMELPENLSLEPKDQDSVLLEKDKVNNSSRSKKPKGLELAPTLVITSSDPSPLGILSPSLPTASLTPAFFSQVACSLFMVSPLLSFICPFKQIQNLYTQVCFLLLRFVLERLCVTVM
# Method in brief: as §1
# [7] = target: T4, ETV2 (Homo sapiens, UniProt O00321 1-342); conditions: protein: recombinant; tags: N-terminal GST; dsDNA, one strand shown
# T4 sequence: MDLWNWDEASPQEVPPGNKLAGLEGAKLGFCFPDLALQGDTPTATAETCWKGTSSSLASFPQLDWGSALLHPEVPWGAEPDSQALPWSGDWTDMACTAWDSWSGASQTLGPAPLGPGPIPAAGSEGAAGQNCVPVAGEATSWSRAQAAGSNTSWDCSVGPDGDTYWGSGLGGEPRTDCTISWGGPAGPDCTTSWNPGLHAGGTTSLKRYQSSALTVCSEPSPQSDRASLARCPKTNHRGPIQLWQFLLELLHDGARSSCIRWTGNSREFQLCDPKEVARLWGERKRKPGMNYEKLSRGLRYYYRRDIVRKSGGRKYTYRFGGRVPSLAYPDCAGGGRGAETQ
# Method in brief: as §1
# [8] = target: T5, ELF3 (Homo sapiens, UniProt P78545 1-371); conditions: protein: recombinant; tags: N-terminal GST; dsDNA, one strand shown
# T5 sequence: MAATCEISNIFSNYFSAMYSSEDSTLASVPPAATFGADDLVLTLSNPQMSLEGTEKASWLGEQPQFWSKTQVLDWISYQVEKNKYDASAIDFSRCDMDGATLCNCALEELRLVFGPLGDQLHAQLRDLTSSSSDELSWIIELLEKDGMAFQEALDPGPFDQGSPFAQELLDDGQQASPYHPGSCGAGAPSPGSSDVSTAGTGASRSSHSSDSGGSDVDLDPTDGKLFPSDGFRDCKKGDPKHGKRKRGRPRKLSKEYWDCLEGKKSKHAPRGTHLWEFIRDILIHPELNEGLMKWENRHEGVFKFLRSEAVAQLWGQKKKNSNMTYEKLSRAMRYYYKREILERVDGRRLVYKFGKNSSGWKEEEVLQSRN
# Method in brief: as §1
# [9] = target: CRX (Homo sapiens, UniProt O43186 1-299); conditions: protein: recombinant; tags: N-terminal GST; dsDNA, one strand shown
# Sequence of CRX (O43186 whole entry): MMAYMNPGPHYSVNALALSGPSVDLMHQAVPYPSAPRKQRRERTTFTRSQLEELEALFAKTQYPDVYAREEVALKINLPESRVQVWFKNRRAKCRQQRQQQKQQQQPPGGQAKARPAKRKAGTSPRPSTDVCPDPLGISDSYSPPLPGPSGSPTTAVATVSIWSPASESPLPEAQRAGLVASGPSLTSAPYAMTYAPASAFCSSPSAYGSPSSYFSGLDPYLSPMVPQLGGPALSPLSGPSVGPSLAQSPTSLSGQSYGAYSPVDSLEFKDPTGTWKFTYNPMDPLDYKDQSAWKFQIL
# Method in brief: as §1
# [10] = target: ETV1 (Homo sapiens, UniProt P50549 1-477); conditions: protein: recombinant; tags: N-terminal GST; dsDNA, one strand shown
# Sequence of ETV1 (P50549 whole entry): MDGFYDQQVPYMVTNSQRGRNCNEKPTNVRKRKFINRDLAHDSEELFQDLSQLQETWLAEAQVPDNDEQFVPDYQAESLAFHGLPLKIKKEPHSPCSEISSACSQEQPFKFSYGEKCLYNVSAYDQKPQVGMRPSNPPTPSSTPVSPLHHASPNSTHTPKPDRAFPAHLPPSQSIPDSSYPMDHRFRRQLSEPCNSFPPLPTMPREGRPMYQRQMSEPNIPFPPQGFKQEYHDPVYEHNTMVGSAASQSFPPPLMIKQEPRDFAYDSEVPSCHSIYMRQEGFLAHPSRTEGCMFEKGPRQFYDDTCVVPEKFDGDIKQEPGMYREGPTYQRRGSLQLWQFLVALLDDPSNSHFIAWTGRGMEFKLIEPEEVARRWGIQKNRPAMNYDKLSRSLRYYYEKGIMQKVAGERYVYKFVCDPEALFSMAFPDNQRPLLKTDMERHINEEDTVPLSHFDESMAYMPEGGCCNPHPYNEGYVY
# Method in brief: as §1
# [11] = target: T6, ERF (Homo sapiens, UniProt P50548 1-548); conditions: protein: recombinant; tags: N-terminal GST; dsDNA, one strand shown
# T6 sequence: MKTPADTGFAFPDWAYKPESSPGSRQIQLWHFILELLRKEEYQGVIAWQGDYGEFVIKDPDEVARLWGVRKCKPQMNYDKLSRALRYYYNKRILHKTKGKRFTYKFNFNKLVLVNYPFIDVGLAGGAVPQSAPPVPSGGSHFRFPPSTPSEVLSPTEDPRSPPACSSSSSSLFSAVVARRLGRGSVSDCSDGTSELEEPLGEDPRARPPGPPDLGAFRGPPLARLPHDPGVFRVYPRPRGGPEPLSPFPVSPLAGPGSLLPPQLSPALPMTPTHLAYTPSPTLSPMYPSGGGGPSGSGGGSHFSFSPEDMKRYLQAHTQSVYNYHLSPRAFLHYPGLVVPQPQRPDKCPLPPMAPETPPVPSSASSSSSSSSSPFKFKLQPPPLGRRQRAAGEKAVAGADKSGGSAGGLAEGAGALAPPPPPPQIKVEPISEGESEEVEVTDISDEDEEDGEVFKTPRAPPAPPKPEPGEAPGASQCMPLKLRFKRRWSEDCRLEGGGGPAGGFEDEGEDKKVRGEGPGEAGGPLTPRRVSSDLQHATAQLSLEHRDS
# Method in brief: as §1
# [12] = target: T7, ETV3L (Homo sapiens, UniProt Q6ZN32 1-361); conditions: protein: recombinant; tags: N-terminal GST; dsDNA, one strand shown
# T7 sequence: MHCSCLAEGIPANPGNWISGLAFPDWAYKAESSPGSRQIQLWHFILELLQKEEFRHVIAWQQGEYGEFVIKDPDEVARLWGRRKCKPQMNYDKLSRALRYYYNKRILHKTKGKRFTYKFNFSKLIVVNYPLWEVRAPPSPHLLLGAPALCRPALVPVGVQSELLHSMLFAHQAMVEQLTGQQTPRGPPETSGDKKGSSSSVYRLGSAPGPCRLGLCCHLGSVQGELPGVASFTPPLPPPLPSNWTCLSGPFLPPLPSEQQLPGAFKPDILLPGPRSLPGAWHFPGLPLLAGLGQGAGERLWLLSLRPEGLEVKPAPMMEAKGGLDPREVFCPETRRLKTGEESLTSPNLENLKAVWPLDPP
# Method in brief: as §1
# [13] = target: T8, ETS2 (Homo sapiens, UniProt P15036 1-469); conditions: protein: recombinant; tags: N-terminal GST; dsDNA, one strand shown
# T8 sequence: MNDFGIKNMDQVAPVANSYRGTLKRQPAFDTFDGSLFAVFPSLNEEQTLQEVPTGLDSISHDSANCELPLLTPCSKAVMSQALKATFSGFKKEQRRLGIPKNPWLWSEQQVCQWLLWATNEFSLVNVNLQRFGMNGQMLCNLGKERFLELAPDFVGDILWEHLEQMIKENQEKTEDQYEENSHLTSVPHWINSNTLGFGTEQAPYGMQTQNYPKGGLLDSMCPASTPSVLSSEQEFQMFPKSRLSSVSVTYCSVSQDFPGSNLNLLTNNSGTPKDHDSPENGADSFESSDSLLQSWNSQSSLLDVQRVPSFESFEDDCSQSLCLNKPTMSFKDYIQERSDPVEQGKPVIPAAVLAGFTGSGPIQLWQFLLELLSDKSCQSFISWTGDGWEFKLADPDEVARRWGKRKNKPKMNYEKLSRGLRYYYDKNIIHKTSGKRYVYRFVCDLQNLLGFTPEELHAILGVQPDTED
# Method in brief: as §1
# [14] = target: T9, SPDEF (Homo sapiens, UniProt O95238 1-335); conditions: protein: recombinant; tags: N-terminal GST; dsDNA, one strand shown
# T9 sequence: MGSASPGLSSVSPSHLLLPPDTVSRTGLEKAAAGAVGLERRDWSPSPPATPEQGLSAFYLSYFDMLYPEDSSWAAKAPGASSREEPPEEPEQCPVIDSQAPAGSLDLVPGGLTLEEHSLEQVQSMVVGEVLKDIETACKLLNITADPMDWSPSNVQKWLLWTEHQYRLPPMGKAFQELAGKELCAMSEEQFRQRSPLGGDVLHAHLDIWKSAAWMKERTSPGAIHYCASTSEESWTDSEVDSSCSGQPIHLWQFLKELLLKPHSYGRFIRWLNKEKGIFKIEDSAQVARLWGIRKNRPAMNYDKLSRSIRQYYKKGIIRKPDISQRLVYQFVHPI
# Method in brief: as §1
# [15] = target: T10, ETV7 (Homo sapiens, UniProt Q9Y603 1-341); conditions: protein: recombinant; tags: N-terminal GST; dsDNA, one strand shown
# T10 sequence: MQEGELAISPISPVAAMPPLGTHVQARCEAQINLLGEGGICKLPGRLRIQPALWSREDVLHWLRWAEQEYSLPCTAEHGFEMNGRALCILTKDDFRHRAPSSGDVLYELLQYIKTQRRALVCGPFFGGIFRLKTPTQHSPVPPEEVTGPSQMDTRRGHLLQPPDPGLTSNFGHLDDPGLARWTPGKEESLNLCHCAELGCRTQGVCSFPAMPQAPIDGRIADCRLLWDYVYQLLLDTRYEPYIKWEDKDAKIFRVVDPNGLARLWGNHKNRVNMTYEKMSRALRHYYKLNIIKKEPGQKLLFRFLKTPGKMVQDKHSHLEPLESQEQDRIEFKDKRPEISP
# Method in brief: as §1
# [16] = target: T11, ELF5 (Homo sapiens, UniProt Q9UKW6-2 1-255); conditions: protein: recombinant; tags: N-terminal GST; dsDNA, one strand shown
# T11 sequence: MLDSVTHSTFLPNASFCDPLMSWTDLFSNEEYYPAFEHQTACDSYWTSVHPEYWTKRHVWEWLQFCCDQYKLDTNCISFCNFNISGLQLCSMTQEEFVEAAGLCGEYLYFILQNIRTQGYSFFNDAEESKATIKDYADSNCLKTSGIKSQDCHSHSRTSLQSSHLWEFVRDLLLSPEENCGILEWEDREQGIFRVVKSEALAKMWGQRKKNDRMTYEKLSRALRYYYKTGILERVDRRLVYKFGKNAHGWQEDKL
# Method in brief: as §1
# [17] = target: T12, ETV3 (Homo sapiens, UniProt P41162-2 1-143); conditions: protein: recombinant; tags: N-terminal GST; dsDNA, one strand shown
# T12 sequence: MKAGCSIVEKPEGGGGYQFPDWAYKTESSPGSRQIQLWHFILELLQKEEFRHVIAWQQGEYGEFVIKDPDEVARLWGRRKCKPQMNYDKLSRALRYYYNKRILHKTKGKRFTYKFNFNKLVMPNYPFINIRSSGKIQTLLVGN
# Method in brief: as §1
# [18] = target: ETV6 (Homo sapiens, UniProt P41212 1-452); conditions: protein: recombinant; tags: N-terminal GST; dsDNA, one strand shown
# Sequence of ETV6 (P41212 whole entry): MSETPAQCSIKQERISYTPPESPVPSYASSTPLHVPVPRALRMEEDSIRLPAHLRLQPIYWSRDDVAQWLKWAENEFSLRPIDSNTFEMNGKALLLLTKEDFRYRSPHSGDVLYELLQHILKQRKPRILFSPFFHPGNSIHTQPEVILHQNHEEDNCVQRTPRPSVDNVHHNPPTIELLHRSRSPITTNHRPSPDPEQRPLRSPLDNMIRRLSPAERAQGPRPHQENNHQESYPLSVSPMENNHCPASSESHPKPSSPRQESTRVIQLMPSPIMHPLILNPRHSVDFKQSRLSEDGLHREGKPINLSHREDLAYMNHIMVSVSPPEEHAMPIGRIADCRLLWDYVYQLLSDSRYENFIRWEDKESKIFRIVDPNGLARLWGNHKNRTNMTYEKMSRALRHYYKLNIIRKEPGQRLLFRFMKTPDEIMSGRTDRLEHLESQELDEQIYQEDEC
# Method in brief: as §1
sequence,measurement,setting,value
CTTCGT,binding signal,[1],"1.33 fold enrichment (6-mer frequency, TF over GST control)"
same,binding signal,[2],"1.33 fold enrichment (6-mer frequency, TF over GST control)"
same,binding signal,[3],"1.31 fold enrichment (6-mer frequency, TF over GST control)"
same,binding signal,[4],"1.4 fold enrichment (6-mer frequency, TF over GST control)"
same,binding signal,[5],"1.29 fold enrichment (6-mer frequency, TF over GST control)"
same,binding signal,[6],"1.39 fold enrichment (6-mer frequency, TF over GST control)"
same,binding signal,[7],"1.41 fold enrichment (6-mer frequency, TF over GST control)"
same,binding signal,[8],"1.41 fold enrichment (6-mer frequency, TF over GST control)"
same,binding signal,[9],"1.22 fold enrichment (6-mer frequency, TF over GST control)"
same,binding signal,[10],"1.32 fold enrichment (6-mer frequency, TF over GST control)"
same,binding signal,[11],"1.4 fold enrichment (6-mer frequency, TF over GST control)"
same,binding signal,[12],"1.32 fold enrichment (6-mer frequency, TF over GST control)"
same,binding signal,[13],"1.34 fold enrichment (6-mer frequency, TF over GST control)"
same,binding signal,[14],"1.25 fold enrichment (6-mer frequency, TF over GST control)"
same,binding signal,[15],"1.4 fold enrichment (6-mer frequency, TF over GST control)"
same,binding signal,[16],"1.3 fold enrichment (6-mer frequency, TF over GST control)"
same,binding signal,[17],"1.31 fold enrichment (6-mer frequency, TF over GST control)"
same,binding signal,[18],"1.31 fold enrichment (6-mer frequency, TF over GST control)"
